Screening results as filed in PubChem.
PAX8 reporter = lowers PAX8-driven luciferase in RMG-I cells; 360,000 tested, 1.2% active; inhibition, % at 12.6 µM; RMG-I TPO-luciferase reporter, SteadyGlo, 24 h;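 active means mean replicate inhibition at least 60% with every replicate also reaching 60%; inconclusive means only one of the two criteria is met; inactive means mean below 60% and not all replicates reaching 60%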;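 further: luciferase light reporting Pax8 driven TPO promoter activity; plate controls were median of neutral control wells for no effect and mitoxantrone controls for full effect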
EWS-Fli block = inhibitors of EWS/Fli oncoprotein transcriptional activity | A673 NR0B1-luciferase reporter, viability-normalised | inhibition, % at 12.6 µM | 350,000 tested, 0.67% active | AID 651661;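 active means mean inhibition of at least 50% after viability correction, with every replicate also passing that limit; inconclusive means mean reaches 50% but only one of two replicates passes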;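 further: firefly luciferase signal divided by Alamar Blue viability fluorescence both relative to DMSO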
TWEAK-Fn14 inh = TWEAK-Fn14 signaling inhibition; 360,000 tested, 2% active; TWEAK-stimulated Fn14 reporter cells, luciferase luminescence, 8 h; inhibition, % at 10 µM; in the data active means inhibition above about 50%
LGR2 inh = blocks bursicon-induced cAMP signaling via Drosophila LGR2; inhibition, % at 9.99 µM; HEK293 LGR2, CRE-luciferase, bursicon-stimulated, 4 h; 380,000 tested, 0.35% active;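 active means drop in luminescence signal, shown as inhibition above about 50% in the replicate tests, limit read from the data, passing the limit was not always enough; inconclusive means probably only some replicates passing the limit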;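 further: agonist challenge used bursicon conditioned medium at about half maximal strength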
TROY signal inh = inhibitors of TROY-dependent NF-kB signaling; Q293 LMP1-TROYcd NF-kB luciferase reporter, 4 h; inhibition, % at 10 µM; 360,000 tested, 0.98% active; AID 1347056;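 active means compounds whose plate-normalised and pattern-corrected inhibition of the luciferase reporter signal at the single screening dose is 50% or more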
* marks the source's active call; other numbers are inactive results; ? = inconclusive; . = not tested or not shown. Rows were chosen to be rich in hits. Some 2.8% of all compounds tested hit in one or more screens of this group.

SMILES	PAX8 reporter	EWS-Fli block	TWEAK-Fn14 inh	LGR2 inh	TROY signal inh
CC(C)NC(=O)CSc1nnc2sc3ccccc3n12	.	-27	-17	2	-8
C[C@H]1CCCCO[C@H](CN(C)S(=O)(=O)c2ccccc2)[C@@H](C)CN([C@@H](C)CO)C(=O)c2cc(NC(=O)CCCN(C)C)ccc2O1	10	-8	.	-5	.
Cc1ccc(Cl)cc1NS(=O)(=O)c1ccccc1	-1	-3	-3	-9	-11
CCn1c(SCC(=O)NCC2CCCO2)nnc1-c1c[nH]c2ccccc12 (configuration not stated)	.	.	63*	.	.
C[C@H]1CN([C@@H](C)CO)C(=O)c2c(c3ccccc3n2C)-c2ccccc2CO[C@H]1CN(C)C(=O)Nc1ccccc1	.	17	.	6	.
C[C@@H]1CCCCO[C@H](CN(C)CC2CCCCC2)[C@H](C)CN([C@@H](C)CO)C(=O)c2cc(NC(=O)Cc3ccccc3)ccc2O1	-1	73*	.	-23	.
O=C(NCc1cc(Br)cc(Br)c1OC(=O)c1ccccc1[N+](=O)[O-])c1ccccc1	-25	14	55*	28	34
C[C@H]1CN([C@@H](C)CO)C(=O)CCCn2cc(nn2)CO[C@H]1CN(C)Cc1ccc(C(=O)Nc2ccccc2N)cc1	.	24	.	-2	.
CCc1ccc2[nH]c(=O)c(CN(Cc3ccccc3)C(=O)Nc3ccccc3OC)cc2c1	.	.	26	8	55*
CCOC(=O)C(CCCOc1ccccc1)C(=O)OCC	.	.	63*	.	.
O=C1C=C(c2c(O)ccc3ccccc23)c2ccccc2C1=O	83*	57*	102*	95*	49
C[C@@H]1CN([C@H](C)CO)C(=O)c2cc(NC(=O)Cc3ccccc3)ccc2O[C@@H](C)CCCCO[C@@H]1CN(C)C(=O)Nc1cccc2ccccc12	64*	-8	.	-8	.
O=C(CCCN1C(=O)/C(=C/c2ccccc2Cl)SC1=S)NNC(=O)c1ccncc1	1	?	79*	14	68*
Oc1ccc(Br)cc1-c1nc2cnccn2c1NC1CCCC1	4	.	62*	.	14
CC(=O)c1c(C)[nH]c(C(=O)CSc2nnc(-c3ccccc3)o2)c1C	.	.	96*	.	22
C=CCSc1nsc(NC(=O)Nc2ccc(F)cc2)n1	-12	-36	52*	17	31
O=[N+]([O-])c1ccc(N2N=C(c3ccccc3)CC2c2ccccc2O)cc1 (configuration not stated)	7	16	81*	-8	60*
NCCOc1ccccc1-c1ccccc1	.	.	25	.	0
Cc1cc(CSc2ccccc2)ccc1NC(=O)c1ccc(CN2CCOCC2)cc1	11	.	52*	6	24
COc1ccc(C2Nc3ccccc3C(=O)N2c2ccccc2)cc1CSc1ccccn1 (configuration not stated)	30	-15	-6	2	-49
O=C(N[C@H]1CC[C@@H](CCNC(=O)C2CCCCC2)O[C@H]1CO)c1ccncc1	-16	-3	.	-5	.
COc1ccc(C(=O)Nc2cccc(-c3nnc(-c4ccco4)o3)c2)cc1	.	.	57*	.	23
CCOc1ccc(C(=O)Nc2cccc(C)n2)cc1	.	.	63*	.	15
C=CC[C@@H](CC(=O)N(CCO)Cc1ccccc1)C(=O)N[C@@H](COC(=O)[C@@H](CC=C)CC(=O)OC(C)(C)C)Cc1c[nH]c2ccccc12	63*	2	33	28	3
NC(=S)NN=Cc1nccc2c(C(F)(F)C(F)(F)C(F)(F)F)cccc12	75*	37	22	12	-58
SMILES	PAX8 reporter	EWS-Fli block	TWEAK-Fn14 inh	LGR2 inh	TROY signal inh
Cn1cc(C(=O)c2ccc(Cl)cc2Cl)cc1C(=O)N/N=C(\N)COc1ccc(F)cc1	.	.	22	.	9
CN(C)CC(=O)Nc1ccc2c(c1)[C@@H]1C[C@@H](CC(=O)NCc3cc(F)ccc3F)O[C@@H](CO)[C@@H]1O2	0	-5	.	-2	.
C[C@@H]1CN([C@@H](C)CO)C(=O)c2cc(NS(=O)(=O)c3ccccc3)ccc2O[C@@H](C)CCCCO[C@H]1CN(C)C(=O)c1ccccc1	12	4	.	2	.
COc1cc2cccc(OC)c(=O)c2c(O)c1OC	-60	-52	-41	7	-22
COc1cccc(N2CCN(CC(=O)Nc3nnc(-c4ccccc4)s3)CC2)c1	.	.	55*	.	29
COc1ccc(N2C(=O)C3C4c5ccccc5C(C=Nc5ccc(C)cc5C)(c5ccccc54)C3C2=O)cc1 (configuration not stated)	65*	.	18	.	14
O=C(Cc1cccnc1)N1[C@H](CO)[C@H](c2ccccc2)[C@@H]1CNCC1CCC1	-24	-3	.	-4	.
CC(C)Cc1nc2oc3c(Cl)ncnc3c2c2c1CCCC2	8	20	9	6	73*
CCCNC(=O)N(C)C[C@H]1Oc2ncc(C#CC3CC3)cc2C(=O)N([C@H](C)CO)C[C@H]1C	.	-2	.	10	.
CN1CCN(C(=O)C[C@H]2CC[C@@H]3[C@@H](COc4ccc(NC(=O)C5CCOCC5)cc4C(=O)N3C)O2)CC1	-15	-56	.	-24	.
C[C@@H]1CN([C@@H](C)CO)C(=O)CCCn2cc(nn2)CO[C@H]1CN(C)Cc1cccc(O)c1	.	-2	.	-13	.
CCC(=O)N[C@@H]1CC[C@H](CCNC(=O)Nc2ccc(F)cc2)O[C@@H]1CO	-7	-10	.	-9	.
C[C@H](CO)N1C[C@H](C)[C@@H](CN(C)Cc2ccc(C(F)(F)F)cc2)OCCCC[C@H](C)Oc2ccc(NS(=O)(=O)c3cccs3)cc2C1=O	71*	14	.	-6	.
O=C(O)c1cc(O)ccc1NC(=O)C(c1ccccc1)c1ccccc1	12	6	110*	4	61*
COc1ccccc1/C=C/C=N/n1c(C2CCCCC2)n[nH]c1=S	6	12	34	5	69*
Oc1ccc(-c2n[nH]c(=S)n2-c2ccc3c(c2)OCCO3)c(O)c1	-21	.	52*	22	-5
Nc1nc2ccc(C(=O)Nc3ccc(N4CCOCC4)cc3)cc2s1	-13	-29	1	-34	-25
CN(CCC#N)c1ccc(/C=C(\C#N)c2ccccn2)cc1	-65	39	52*	73*	40
C[C@@H]1CCCCO[C@@H](CN(C)S(=O)(=O)c2cn(C)cn2)[C@@H](C)CN([C@@H](C)CO)C(=O)c2cc(NC(=O)C3CCCCC3)ccc2O1	8	-9	.	7	.
CCCNC(=O)[C@H]1[C@H](CO)[C@H]2Cn3c(ccc(-c4cccnc4)c3=O)[C@H]2N1C(=O)c1ccccc1F	.	-4	.	5	.
C[C@@H]1CCCCO[C@H](CN(C)Cc2ccc(Cl)c(Cl)c2)[C@@H](C)CN([C@@H](C)CO)C(=O)c2cc(NC(=O)c3ccccc3)ccc2O1	82*	16	.	13	.
C[C@@H]1CCCCO[C@H](CN(C)C(=O)NC2CCCCC2)[C@H](C)CN([C@@H](C)CO)C(=O)c2cc(NS(=O)(=O)c3ccc(Cl)cc3)ccc2O1	80*	-5	.	30	.
Cn1c(/C=C/c2ccccc2)nc2ccccc21	79*	59*	83*	80*	31
COc1ccccc1NC(=O)N1C[C@H](O)COC[C@H]2O[C@@H](CC(=O)NCc3ccccc3)CC[C@@H]21	-7	7	.	-8	.
Cc1noc(C)c1NC(=O)N(C)C[C@@H]1Oc2c(NC(=O)c3nc4ccccc4s3)cccc2C(=O)N([C@@H](C)CO)C[C@H]1C	.	-2	.	-18	.
CCOc1ccc(-c2nnc(-c3cccs3)o2)cc1	-129	.	63*	.	22
COc1ccc(CNCCC(c2ccc(F)cc2)c2ccc(OC)cc2)cc1 (configuration not stated)	19	.	-13	10	3
